This is part of a sample that, as a whole, favours compounds with a hit. Of some 83,000 tested, about 20% had one in any assay.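 How to read the values: 0–100, growth inhibition (40 = 60% inhibited); 0, no net growth; -100 to 0, cell death (-40 = 40% of starting cells died; -100 = all dead).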 A number with no mark means an inactive call. Active and inactive are the calls of the source. Rule for the calls: active = growth percent below 10; inactive = the rest.
Experiments:
Test in all cases: NCI-60 one-dose screen, 48 h (100 = growth as untreated, 0 = no growth, -100 = all killed)
Conditions in all cases: 10 µM unless noted
[1] = test system: SK-MEL-2 melanoma
[2] = test system: EKVX NSCLC
[3] = test system: SN12C renal
[4] = test system: UO-31 renal
[5] = test system: TK-10 renal
[6] = test system: ACHN renal
[7] = test system: A498 renal
[8] = test system: CCRF-CEM leukemia
[9] = test system: MOLT-4 leukemia
[10] = test system: SR leukemia
[11] = test system: RPMI-8226 leukemia
[12] = test system: OVCAR-8 ovarian
[13] = test system: OVCAR-5 ovarian
[14] = test system: OVCAR-4 ovarian
[15] = test system: SK-OV-3 ovarian
[16] = test system: IGROV1 ovarian
[17] = test system: OVCAR-3 ovarian
[18] = test system: HS 578T breast
[19] = test system: NCI/ADR-RES ovarian
[20] = test system: T-47D breast

## O=C1CC23OC4ON=C(Br)C4C2C(O)c2ccccc2N13 (stereo not given)
[1]
  growth: 89.8%
[2]
  growth: 92.1%
[3]
  growth: 101%
[4]
  growth: 63.4%
[5]
  growth: 132%
[6]
  growth: 94.3%
[7]
  growth: 118%
[8]
  growth: 111%
[9]
  growth: 99.6%
[10]
  growth: 107%
[11]
  growth: 100%
[12]
  growth: 104%
[13]
  growth: 114%
[14]
  growth: 120%
[15]
  growth: 93.5%
[16]
  growth: 88.8%
[17]
  growth: 96.3%
[18]
  growth: 98.4%
[19]
  growth: 94.5%
[20]
  growth: 100%

## COc1cc(-c2csc(NC(=O)Nc3ccc(Cl)cc3)n2)cc(OC)c1OC
[1]
  growth: 29.3%
[2]
  growth: 26%
[3]
  growth: 27.5%
[4]
  growth: 16.9%
[5]
  growth: 26.6%
[6]
  growth: 18.3%
[7]
  growth: 21.7%
[8]
  growth: 6.31% (active)
[9]
  growth: -17% (active)
[10]
  growth: 33.7%
[11]
  growth: 8.27% (active)
[12]
  growth: 10.4%
[13]
  growth: 76.9%
[14]
  growth: 9.02% (active)
[15]
  growth: 53.5%
[16]
  growth: 42.6%
[17]
  growth: 19.4%
[18]
  growth: 58.9%
[19]
  growth: 7% (active)
[20]
  growth: -7.45% (active)

## Oc1ccc(CNNc2ccnc3c(O)cccc23)c2cccnc12
[1]
  growth: 31.4%
[2]
  growth: 8.17% (active)
[3]
  growth: 45.4%
[4]
  growth: 23.7%
[5]
  growth: 30.7%
[6]
  growth: 15.2%
[7]
  growth: 74.7%
[8]
  growth: 18.7%
[9]
  growth: 13.4%
[10]
  growth: 20.4%
[11]
  growth: 22.2%
[12]
  growth: 20.8%
[13]
  growth: 59.1%
[14]
  growth: 34.4%
[15]
  growth: 27.6%
[16]
  growth: 35.1%
[17]
  growth: 37.8%
[18]
  growth: 47.7%
[19]
  growth: 6.61% (active)
[20]
  growth: 29.6%

## CC(=O)Oc1c2c(nc3c1c1ccccc1n3Cc1ccccc1)-c1ccccc1C2
[1]
  growth: 71.4%
[2]
  growth: 80.8%
[3]
  growth: 85.8%
[4]
  growth: 58.2%
[5]
  growth: 114%
[6]
  growth: 85.7%
[7]
  growth: 82%
[8]
  growth: 91.5%
[9]
  growth: 72.6%
[10]
  growth: 86.2%
[11]
  growth: 73.3%
[12]
  growth: 88.4%
[13]
  growth: 97%
[14]
  growth: 83.9%
[15]
  growth: 92%
[16]
  growth: 81.1%
[17]
  growth: 79%
[18]
  growth: 94.4%
[19]
  growth: 85.5%
[20]
  growth: 56.7%

## CC(=O)OC[C@]12CC[C@@H](c3cn(Cc4ccc(Cn5cc([C@@H]6CC[C@]7(COC(C)=O)CC[C@]8(C)[C@H](CC[C@@H]9[C@@]%10(C)CC[C@H](OC(C)=O)C(C)(C)[C@@H]%10CC[C@]98C)[C@@H]67)nn5)cc4)nn3)[C@@H]1[C@H]1CC[C@@H]3[C@@]4(C)CC[C@H](OC(C)=O)C(C)(C)[C@@H]4CC[C@@]3(C)[C@]1(C)CC2
[1]
  growth: 97%
[2]
  growth: 104%
[3]
  growth: 106%
[4]
  growth: 90.7%
[5]
  growth: 95.1%
[6]
  growth: 97.1%
[7]
  growth: 105%
[8]
  growth: 102%
[9]
  growth: 97.1%
[10]
  growth: 98%
[11]
  growth: 108%
[12]
  growth: 92%
[13]
  growth: 102%
[14]
  growth: 109%
[15]
  growth: 100%
[16]
  growth: 105%
[17]
  growth: 97.4%
[18]
  growth: 97.2%
[19]
  growth: 102%
[20]
  growth: 87.1%

## OCCNc1nc(NCCO)nc(Nc2ccc(C3=NN(c4cc(Cl)cc(Cl)c4)C(c4ccccc4)C3)cc2)n1 (stereo not given)
[1]
  growth: 40.4%
[2]
  growth: 59.4%
[3]
  growth: 55%
[4]
  growth: 56.9%
[5]
  growth: 74.1%
[6]
  growth: 42.2%
[7]
  growth: 85.1%
[8]
  growth: 24.3%
[9]
  growth: 20.5%
[10]
  growth: 5.4% (active)
[11]
  growth: 30.9%
[12]
  growth: 48.9%
[13]
  growth: 85.8%
[14]
  growth: 57.7%
[15]
  growth: 94.5%
[16]
  growth: 57.5%
[17]
  growth: 26.2%
[18]
  growth: 62.9%
[19]
  growth: 57.2%
[20]
  growth: 63.6%

## S=C(Nc1ccc(Cl)cc1)c1ccccn1
[1]
  growth: 92.1%
[2]
  growth: 87.9%
[3]
  growth: 99.3%
[4]
  growth: 71.5%
[5]
  growth: 110%
[6]
  growth: 99%
[7]
  growth: 69.2%
[8]
  growth: 99.4%
[9]
  growth: 101%
[10]
  growth: 102%
[11]
  growth: 96.8%
[12]
  growth: 92.7%
[13]
  growth: 102%
[14]
  growth: 96.9%
[15]
  growth: 94.3%
[16]
  growth: 93.3%
[17]
  growth: 109%
[18]
  growth: 95.9%
[19]
  growth: 96.6%
[20]
  growth: 79.2%

## COCCc1n(Cc2ccc3ccccc3c2)c2ccccc2[n+]1Cc1ccc2ccccc2c1
[1]
  growth: -61.6% (active)
[2]
  growth: 4.7% (active)
[3]
  growth: -68% (active)
[4]
  growth: -18.7% (active)
[5]
  growth: -80.9% (active)
[6]
  growth: 20.3%
[7]
  growth: -19.1% (active)
[8]
  growth: -9.95% (active)
[9]
  growth: -43.4% (active)
[10]
  growth: -57% (active)
[11]
  growth: -52.7% (active)
[12]
  growth: -54.6% (active)
[13]
  growth: -2.95% (active)
[14]
  growth: -4.37% (active)
[15]
  growth: -14.6% (active)
[16]
  growth: -63.4% (active)
[17]
  growth: -72.8% (active)
[18]
  growth: -6.4% (active)
[19]
  growth: 84.4%
[20]
  growth: -16.7% (active)

## CO[C@@]12C=C[C@@]34CCC(=O)N3c3ccccc3[C@@H](O1)C4C2
[1]
  growth: 101%
[2]
  growth: 98.8%
[3]
  growth: 95.5%
[4]
  growth: 81.4%
[5]
  growth: 95.1%
[6]
  growth: 98.6%
[7]
  growth: 109%
[8]
  growth: 90.1%
[9]
  growth: 95.9%
[10]
  growth: 96.9%
[11]
  growth: 94.6%
[12]
  growth: 97.7%
[13]
  growth: 101%
[14]
  growth: 109%
[15]
  growth: 107%
[16]
  growth: 99.1%
[17]
  growth: 108%
[18]
  growth: 95.3%
[19]
  growth: 97.7%
[20]
  growth: 96.2%

## NC(=O)c1ccc2nc3c(n2c1)C(=O)C(=O)c1ccccc1-3
[1]
  growth: -71.2% (active)
[2]
  growth: -76% (active)
[3]
  growth: -83.3% (active)
[4]
  growth: -99.7% (active)
[5]
  growth: -72.9% (active)
[6]
  growth: -100% (active)
[7]
  growth: -58.6% (active)
[8]
  growth: -1.51% (active)
[9]
  growth: -37.8% (active)
[10]
  growth: -4.89% (active)
[11]
  growth: -28.1% (active)
[12]
  growth: -61.2% (active)
[13]
  growth: -86.4% (active)
[14]
  growth: -97.3% (active)
[15]
  growth: -89.2% (active)
[16]
  growth: -48.8% (active)
[17]
  growth: -99.2% (active)
[18]
  growth: -6.37% (active)
[19]
  growth: -1.27% (active)
[20]
  growth: -46.2% (active)

## C=CCn1c(SCC(=O)Nc2ccc(C(=O)/C=C/c3ccc(Cl)cc3)cc2)nnc1-c1cc(OC)c(OC)c(OC)c1
[1]
  growth: 103%
[2]
  growth: 92.3%
[3]
  growth: 79.7%
[4]
  growth: 66.5%
[5]
  growth: 102%
[6]
  growth: 106%
[7]
  growth: 82.5%
[8]
  growth: 84.6%
[9]
  growth: 70.8%
[10]
  growth: 72.9%
[11]
  growth: 28.7%
[12]
  growth: 91.6%
[13]
  growth: 116%
[14]
  growth: 87.9%
[15]
  growth: 109%
[16]
  growth: 99.5%
[17]
  growth: 91.9%
[18]
  growth: 87.8%
[19]
  growth: 95.5%
[20]
  growth: 78.9%

## Cc1ccccc1NC(=O)c1sc2nc(C)c(C(C)O)cc2c1N (stereo not given)
[1]
  growth: 34.4%
[2]
  growth: 75.7%
[3]
  growth: 51.3%
[4]
  growth: 69.6%
[5]
  growth: 51.5%
[6]
  growth: 78.3%
[7]
  growth: 47.9%
[8]
  growth: 45.7%
[9]
  growth: 32.6%
[10]
  growth: 4.46% (active)
[11]
  growth: 64.1%
[12]
  growth: 58.1%
[13]
  growth: 87.8%
[14]
  growth: 92.9%
[15]
  growth: 47.5%
[16]
  growth: 57.6%
[17]
  growth: 27.8%
[18]
  growth: 53.3%
[19]
  growth: 29.4%
[20]
  growth: 54%

## CCOC(=O)c1c(-c2ccc(O)cc2)c(C#N)c2c(C#N)c(N)nn2c1N
[1]
  growth: 44.9%
[2]
  growth: 71.6%
[3]
  growth: 81.7%
[4]
  growth: 69.9%
[5]
  growth: 82.8%
[6]
  growth: 88%
[7]
  growth: 34.9%
[8]
  growth: 35.7%
[9]
  growth: 23.7%
[10]
  growth: 22.3%
[11]
  growth: 38.7%
[12]
  growth: 70.8%
[13]
  growth: 89.3%
[14]
  growth: 81%
[15]
  growth: 75.5%
[16]
  growth: 52.3%
[17]
  growth: 66.3%
[18]
  growth: 70.2%
[19]
  growth: 95.9%
[20]
  growth: 28.2%

## COC(=O)c1nc(-c2ccccc2)oc1S(=O)(=O)n1nc(-c2ccccc2)cc1N
[1]
  growth: 85.9%
[2]
  growth: 95.9%
[3]
  growth: 73.3%
[4]
  growth: 65.6%
[5]
  growth: 114%
[6]
  growth: 19.2%
[7]
  growth: 108%
[8]
  growth: 27.2%
[9]
  growth: 17.6%
[10]
  growth: 1.74% (active)
[11]
  growth: 57.1%
[12]
  growth: 75.8%
[13]
  growth: 93.5%
[14]
  growth: 107%
[15]
  growth: 106%
[16]
  growth: 73.6%
[17]
  growth: 68.3%
[18]
  growth: 101%
[19]
  growth: 99%
[20]
  growth: 49.5%

## COc1ccccc1-c1ccc2nc(NC(=O)Nc3cc(C(F)(F)F)cc(C(F)(F)F)c3)sc2c1
[1]
  growth: -14.1% (active)
[2]
  growth: 10.7%
[3]
  growth: 13%
[4]
  growth: 13.1%
[5]
  growth: 9.11% (active)
[6]
  growth: 8.64% (active)
[7]
  growth: -26.7% (active)
[8]
  growth: 0.889% (active)
[9]
  growth: -15.7% (active)
[10]
  growth: -23.8% (active)
[11]
  growth: -15.9% (active)
[12]
  growth: 9.39% (active)
[13]
  growth: 20.5%
[14]
  growth: 16.5%
[15]
  growth: -13.2% (active)
[16]
  growth: 42.4%
[17]
  growth: 8% (active)
[18]
  growth: -0.697% (active)
[19]
  growth: 5.44% (active)
[20]
  growth: -13.5% (active)

— PubChem BioAssay (NCI)
